# Experimental data reported in the supplement of paper PMC10981050.
# Values joined by “and” are separate entries in the source; they are usually repeats but may differ in a detail not shown here. Equal entries are not always repeated. Structures can show the parent of a compound that is named as a salt.
# Assays:
# Assay in all cases: cell viability relative to vehicle control; higher = less cytotoxic
# Conditions in all cases: 10 µM
# K562 = test system: K562
# Procedure, shortened: (§1)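 Each screen used CRISPR-edited mutant and wild-type clones from four leukaemia lines. Compounds were acoustically dispensed at a single 10 µM dose, and CellTiter-Glo luminescence was read after 48 h with the supernatant first removed. Viability was analysed in Genedata Screener and given as percent of the on-plate vehicle control.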
# MARIMO = test system: MARIMO
# Procedure, shortened: as §1
# MOLM14 = test system: MOLM14
# Procedure, shortened: as §1
# OCI-AML2 = test system: OCI-AML2
# Procedure, shortened: as §1
Structure (SMILES),cell viability (K562; SRSF2 genotype: SRSF2 P95H/wt),cell viability (K562; SRSF2 genotype: SRSF2 wt/wt),cell viability (MARIMO; SRSF2 genotype: SRSF2 P95H/wt),cell viability (MARIMO; SRSF2 genotype: SRSF2 wt/wt),cell viability (MOLM14; SRSF2 genotype: SRSF2 P95H/wt),cell viability (MOLM14; SRSF2 genotype: SRSF2 wt/wt),cell viability (OCI-AML2; SRSF2 genotype: P95H/wt),cell viability (OCI-AML2; SRSF2 genotype: wt/wt)
C[C@@H]1O[C@@H](O[C@H]2[C@H](O[C@H]3CC[C@@]4(C)[C@@H](CC[C@]5(C)[C@@H]4CC=C4[C@@H]6CC(C)(C)CC[C@]6(C(=O)O[C@@H]6O[C@H](CO[C@@H]7O[C@H](CO)[C@@H](O)[C@H](O)[C@H]7O)[C@@H](O)[C@H](O)[C@H]6O)CC[C@]45C)[C@]3(C)CO)OC[C@H](O)[C@@H]2O)[C@H](O)[C@H](O[C@@H]2O[C@H](CO)[C@@H](O[C@@H]3O[C@H](CO)[C@@H](O)[C@H](O)[C@H]3O)[C@H](O)[C@H]2O)[C@H]1O [Macranthoidin B],86.7% and 84.6%,85%,83.6%,94.2%,86%,86.6%,91.4%,86%
CS(=O)(=O)n1cc2c(n1)CN([C@H]1CO[C@H](c3cc(F)ccc3F)[C@@H](N)C1)C2 [Omarigliptin (MK-3102)],98.3% and 102%,96.2%,99.2%,99.9%,101%,96.4%,101%,103%
COc1cc2nccc(Oc3ccc(NC(=O)c4cn(C(C)C)c(=O)n(-c5ccc(F)cc5)c4=O)cc3F)c2cc1OC,30.1% and 27.1%,48.2%,102%,102%,27.7%,43.7%,70.4%,80.4%
CCOC(=O)c1ccc(C#Cc2ccc3c(c2)C(C)(C)CCS3)nc1 [Tazarotene (Avage)],81% and 84.7%,78.1%,46.6%,40.8%,76.2%,88.1%,14.1%,27.8%
O=c1ccc2ccc(O)cc2[nH]1 [7-Hydroxycarbostyril],95.8% and 92.9%,101%,95.4%,101%,95%,101%,91.2%,107%
CC(C)Oc1ccc(-c2cnc3c(-c4ccnc5ccccc45)cnn3c2)cc1,86.4% and 88.6%,84.7%,86.1%,98%,84.6%,90.4%,82.2%,78.1%
CC[C@]1(O)C[C@H]2CN(CCc3c([nH]c4ccccc34)[C@@](C(=O)OC)(c3cc4c(cc3OC)N(C=O)[C@H]3[C@@](O)(C(=O)OC)[C@H](OC(C)=O)[C@]5(CC)C=CCN6CC[C@]43[C@@H]65)C2)C1 [Vincristine Sulfate],13.6% and 37%,35.8%,6.92%,9.68%,0.94%,1.22%,5.06%,9.32%
CCCOC(C(=O)OC1CCN(C)CC1)(c1ccccc1)c1ccccc1 [Propiverine hydrochloride],80.6% and 87.8%,88.2%,68.5%,79.1%,75.2%,85.2%,72.1%,64.2%
COc1ccc(S(=O)(=O)Nc2cc(-c3c(O)ccc4ccccc34)c(O)c3ccccc23)cc1,7.52% and 4.96%,34.5%,0.33%,0.36%,0.32%,0.34%,0.37%,0.35%
Cc1c(C(=O)C=Cc2ccccc2)[n+](=O)c2ccccc2n1[O-] [Quinocetone],72.1% and 60%,74.1%,62.2%,63.8%,56.5%,62.6%,62.7%,68.6%
O=C(/C=C/c1ccc(O)c2c1[C@H](C(=O)O[C@H](Cc1ccc(O)c(O)c1)C(=O)O)[C@@H](c1ccc(O)c(O)c1)O2)O[C@H](Cc1ccc(O)c(O)c1)C(=O)O [Salvianolic acid B],96.5% and 101%,101%,101%,108%,96.7%,103%,98.9%,97.8%
CN1CCN(C(=O)C=Cc2ccc([N+](=O)[O-])o2)CC1,43.9% and 54.3%,65.3%,65%,72.4%,40.7%,35.7%,24.7%,42.6%
COc1ccc(CCc2nc3cc(-c4c(C)noc4C)ccc3n2C[C@H](C)N2CCOCC2)cc1Cl,80.9% and 86.9%,73.8%,76.9%,70.5%,47.4%,42.5%,45.7%,60.6%
"CCCCCCCCCCC[C@@H](C[C@@H]1OC(=O)[C@H]1CCCCCC)OC(=O)[C@H](CC(C)C)NC=O [Orlistat (Alli, Xenical)]",75.8% and 85.2%,76.8%,41.8%,64.9%,75.3%,73.4%,49.6%,86.8%
CCN(CC)CCOC(=O)c1ccc(N)cc1Cl [Chloroprocaine HCl],95.2% and 93.5%,97.1%,103%,115%,98%,99.3%,90.7%,113%
CC(C)=CCC[C@](C)(O[C@@H]1O[C@H](CO[C@@H]2OC[C@H](O)[C@H](O)[C@H]2O)[C@@H](O)[C@H](O)[C@H]1O)[C@H]1CC[C@]2(C)[C@@H]1[C@H](O)C[C@@H]1[C@@]3(C)CC[C@H](O[C@@H]4O[C@H](CO)[C@@H](O)[C@H](O)[C@H]4O[C@@H]4O[C@H](CO)[C@@H](O)[C@H](O)[C@H]4O)C(C)(C)[C@@H]3CC[C@]12C [Ginsenoside Rb2],86% and 89.7%,84%,88.4%,98.1%,92.2%,87.7%,83.2%,101%
NC(=S)N/N=C/c1ncccc1N [Triapine],75.8% and 77.5%,76.5%,20.1%,15.3%,6.66%,1.54%,13.1%,15.1%
C=CC(=O)N1CCC[C@@H](n2nc(-c3ccc(Oc4ccccc4)cc3)c3c(N)ncnc32)C1,35.9% and 57.5%,42.9%,70.9%,89.1%,16.5%,17.8%,44.3%,53.1%

Structure (SMILES),cell viability (K562; SRSF2 genotype: SRSF2 P95H/wt),cell viability (K562; SRSF2 genotype: SRSF2 wt/wt),cell viability (MARIMO; SRSF2 genotype: SRSF2 P95H/wt),cell viability (MARIMO; SRSF2 genotype: SRSF2 wt/wt),cell viability (MOLM14; SRSF2 genotype: SRSF2 P95H/wt),cell viability (MOLM14; SRSF2 genotype: SRSF2 wt/wt),cell viability (OCI-AML2; SRSF2 genotype: P95H/wt),cell viability (OCI-AML2; SRSF2 genotype: wt/wt)
CC(=O)Nc1cccc2c1c(Sc1ccc(Cl)cc1)c(C)n2CC(=O)O,108% and 110%,100%,108%,112%,105%,106%,101%,108%
COc1ccc(CCNCC(O)COc2cccc(C)c2)cc1OC (stereo not given) [Bevantolol hydrochloride],92.7% and 89.9%,88.2%,82.8%,93.4%,90.6%,91.2%,81.8%,84.8%
CN1CCN(c2ccc(OC(F)(F)F)c(Nc3ncc4c(n3)-c3c(c(C(N)=O)nn3CCO)CC4)c2)CC1,29.2% and 49.6%,46%,24.7%,22.9%,17.5%,4.9%,14.6%,18.8%
CC(C)[C@H]1C(=O)N[C@@H](CCCNC(=N)N)C(=O)NCC(=O)N[C@@H](CC(=O)O)C(=O)N[C@H](Cc2ccccc2)C(=O)N1C [Cilengitide trifluoroacetate],98.5% and 105%,101%,102%,99.1%,103%,99.5%,104%,109%
COCCOc1cnc2ccn([C@H](C)c3nnc4c(F)cc(-c5cnn(C)c5)cn34)c(=O)c2c1,86.5% and 87.1%,85.7%,86.8%,94.3%,96.7%,93.5%,82%,85.9%
c1cc2c(c3c1C[C@H]1c4cc5c(cc4CCN1C3)OCO5)OCO2 [Stylopine hydrochloride],90.4% and 91.9%,91.4%,97.7%,96.3%,88%,94%,92.8%,97.5%
Cc1nc(NC(=O)N2CCC[C@H]2C(N)=O)sc1-c1ccnc(C(C)(C)C(F)(F)F)c1 [Alpelisib (BYL719)],93.3% and 102%,90.4%,55.6%,52.6%,52.6%,65.1%,32.2%,41%
CC1=CC(=O)CC(C)(C)C1=O [Ketoisophorone],98.4% and 92.1%,100%,98.3%,110%,101%,105%,96.1%,108%
O=C1CCc2ccc(OCCCCN3CCN(c4cccc(Cl)c4Cl)CC3)cc2N1 [Aripiprazole (Abilify)],90.5% and 93%,93.2%,86.8%,80.1%,86.5%,98%,47.1%,75.5%
Cc1cc(CN2CCN(c3c(Br)cnc4nc(-c5ccc(N6CCN(C)CC6)cc5)[nH]c34)CC2)no1,19.6% and 18.5%,24.2%,88.8%,87%,0.57%,0.62%,6.22%,1.52%
COc1cc(C=CC=O)ccc1O [Ferulaldehyde],102% and 97.5%,98.5%,97%,103%,89.6%,97.7%,95.6%,111%
COc1cc2ncnc(Nc3cccc(Cl)c3F)c2cc1OC(=O)N1CCN(C)C[C@H]1C,84.8% and 93.4%,101%,104%,106%,77.9%,87.3%,89.8%,75.7%
CCCCOc1cc(C(=O)NCCN(CC)CC)c2ccccc2n1 [Dibucaine (Cinchocaine) HCl],94.5% and 84%,85.3%,81.8%,91.5%,86.2%,91.7%,93.2%,86.1%
COC(=O)c1ccccc1O [Methyl salicylate],101% and 96.7%,94.8%,99.2%,104%,96.3%,104%,94.3%,102%
CC(C)(C)c1cc(C(C)(C)C)c(NC(=O)c2c[nH]c3ccccc3c2=O)cc1O [Ivacaftor (VX-770)],79.4% and 75.5%,76.1%,101%,111%,85.7%,87.5%,91.7%,86%
O=c1c(-c2ccc(O)cc2)coc2cc(O)cc(O)c12 [Genistein],97.4% and 105%,105%,92.6%,87.8%,79.4%,88.7%,81.8%,87.4%
c1coc(CNc2ncnc3[nH]cnc23)c1 [Kinetin (6-Furfuryladenine)],94.1% and 107%,104%,100%,113%,98.4%,105%,116%,97.6%
